From PubChem BioAssay (Tox21)
Where “and” joins values, the source holds several entries; their conditions need not be identical. Equal entries are not always repeated. Inconclusive results are not listed. Entries that show only a call come without a potency. A structure can be active in one record and inactive in another. Calls of active or inactive are those of the source. Unless noted, calls follow the shape of the full dose curve.

Tests used:
[1] = Nuclear factor erythroid 2-related factor 2/antioxidant responsive element (Nrf2/ARE) small molecule agonists: luciferase reporter gene qHTS assay in human keratinocytes (AID 1919969); also: nearly all actives have a fitted effect of over 35% in size; also: potency is read from the fitted curve at half-maximal effect
[2] = target: Gonadotropin-releasing hormone receptor (Homo sapiens) (UniProt P30968); assay: Human gonadotropin-releasing hormone receptor (GnRHR) small molecule agonists, calcium flux assay in GnRHR-HEK293 cells (AID 1920063); also: nearly all actives have a fitted effect of over 35% in size
Gonadotropin-releasing hormone receptor (Homo sapiens), sequence (P30968 whole entry, looked up): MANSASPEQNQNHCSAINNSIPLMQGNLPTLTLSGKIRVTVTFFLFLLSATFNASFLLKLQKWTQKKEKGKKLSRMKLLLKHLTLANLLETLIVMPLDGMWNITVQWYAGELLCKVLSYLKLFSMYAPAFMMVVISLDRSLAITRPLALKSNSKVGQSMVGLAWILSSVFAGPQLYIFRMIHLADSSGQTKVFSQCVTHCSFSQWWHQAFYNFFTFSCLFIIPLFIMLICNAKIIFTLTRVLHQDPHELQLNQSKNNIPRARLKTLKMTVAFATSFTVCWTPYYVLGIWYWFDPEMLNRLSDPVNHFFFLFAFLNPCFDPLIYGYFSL
Procedure, shortened: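 We seeded human GnRHR-expressing HEK293 cells for 18 hours, loaded them with calcium dye for an hour at 37 C, added test compounds, and recorded fluorescence intensity kinetically for three minutes.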

[3] = target: KiSS-1 receptor (Homo sapiens) (UniProt Q969F8); assay: Human kisspeptin (KISS1R) small molecule agonists, calcium flux assay in KISS1R-HEK293 cells (AID 1920064; active = well fitted activation curve with a large enough effect in the repeat runs)
KiSS-1 receptor (Homo sapiens), sequence (Q969F8 whole entry, looked up): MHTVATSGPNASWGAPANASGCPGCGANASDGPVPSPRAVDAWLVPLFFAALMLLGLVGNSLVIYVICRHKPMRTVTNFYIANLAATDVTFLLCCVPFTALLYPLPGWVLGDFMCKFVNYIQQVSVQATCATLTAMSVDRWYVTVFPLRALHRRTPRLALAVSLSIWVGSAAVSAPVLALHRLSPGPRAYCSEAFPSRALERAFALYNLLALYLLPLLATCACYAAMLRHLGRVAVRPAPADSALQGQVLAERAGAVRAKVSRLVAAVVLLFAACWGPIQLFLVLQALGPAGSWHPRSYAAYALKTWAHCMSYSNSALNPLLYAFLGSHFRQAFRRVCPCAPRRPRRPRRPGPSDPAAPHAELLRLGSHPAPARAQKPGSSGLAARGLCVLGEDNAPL
Procedure, shortened: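 Kinetic calcium assay, 1 s sampling over 3 min at Ex/Em 480/540, in HEK293 cells engineered with human KISS1R; compounds delivered in DMSO after 1 h dye loading.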

[4] = G protein-coupled receptor (GPCR) small molecule agonists, calcium flux assay: HEK293 wild type cell line counter screen (AID 1920065)
Procedure, shortened: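 Calcium-sensitive dye, loaded 1 h at 37 C into cells cultured 18 h, reports compound-evoked calcium release as fluorescence (Ex/Em 480/540), measured over 3 min. Agonist mode; 15-point titrations, triplicate.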

[5] = p53 small molecule agonists, cell-based qHTS assay with human liver microsomes: qHTS cell viability counter screen (AID 1963579); also: nearly all actives have a fitted effect of over 45% in size; also: potency is read from the fitted curve at half-maximal effect
Procedure, shortened: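 p53RE-bla cells, 4,000/well, dosed 5 hours after plating, with human liver microsomes (0.5 mg/mL final) plus NADPH (0.5 mg/mL final), 16 hours at 37 C. Viability read as CellTiter-Glo luminescence after 30 min at room temperature.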

[6] = p53 small molecule agonists, cell-based qHTS assay with rat liver microsomes: qHTS cell viability counter screen (AID 1963580); also: nearly all actives have a fitted effect of over 45% in size
Procedure, shortened: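 Intracellular ATP, by CellTiter-Glo luminescence, defines viability. HCT-116 p53RE-bla cells, 4,000 per well, were compound-treated in the presence of rat liver microsomes and NADPH for 16 h at 37 C.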

[7] = target: 5-hydroxytryptamine receptor 2A (Homo sapiens) (UniProt P28223); assay: 5-hydroxytryptamine receptor 2A (HTR2A) small molecule antagonists, cell-based qHTS assay (AID 1963586); also: nearly all actives have a fitted effect of over 45% in size
5-hydroxytryptamine receptor 2A (Homo sapiens), sequence (P28223 whole entry, looked up): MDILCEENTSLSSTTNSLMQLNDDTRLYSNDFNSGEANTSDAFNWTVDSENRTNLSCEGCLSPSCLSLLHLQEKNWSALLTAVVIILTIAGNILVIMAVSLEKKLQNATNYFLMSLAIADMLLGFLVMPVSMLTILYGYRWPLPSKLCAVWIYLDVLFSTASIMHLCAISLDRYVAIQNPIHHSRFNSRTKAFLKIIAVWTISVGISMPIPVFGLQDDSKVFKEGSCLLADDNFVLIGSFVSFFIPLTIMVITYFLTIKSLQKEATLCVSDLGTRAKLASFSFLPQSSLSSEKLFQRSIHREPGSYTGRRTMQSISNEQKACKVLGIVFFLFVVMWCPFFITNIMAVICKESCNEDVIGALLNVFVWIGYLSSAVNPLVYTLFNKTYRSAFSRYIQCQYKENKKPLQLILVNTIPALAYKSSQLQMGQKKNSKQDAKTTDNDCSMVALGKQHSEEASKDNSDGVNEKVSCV
Procedure, shortened: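 Antagonist-mode intracellular calcium assay: DOI (4 nM) added after 5 min compound pre-incubation at room temperature to dye-loaded HTR2A-CHO cells. Fluorescence followed for 3 min, sampled every second.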

[8] = target: 5-hydroxytryptamine receptor 2A (Homo sapiens) (UniProt P28223); assay: 5-hydroxytryptamine receptor 2A (HTR2A) small molecule agonists, cell-based qHTS assay (AID 1963587); also: nearly all actives have a fitted effect of over 30% in size
Procedure, shortened: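 Kinetic calcium-flux fluorescence (2 min, 1 sec intervals) after compound addition in agonist mode. HTR2A-CHO cells were cultured 18 h, then dye-loaded 1 h at 37 C.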

[9] = target: Muscarinic acetylcholine receptor M1 (Homo sapiens) (UniProt P11229); assay: Cholinergic receptor muscarinic 1 (CHRM1) small molecule antagonists, cell-based qHTS assay (AID 1963588); also: nearly all actives have a fitted effect of over 40% in size
Muscarinic acetylcholine receptor M1 (Homo sapiens), sequence (P11229 whole entry, looked up): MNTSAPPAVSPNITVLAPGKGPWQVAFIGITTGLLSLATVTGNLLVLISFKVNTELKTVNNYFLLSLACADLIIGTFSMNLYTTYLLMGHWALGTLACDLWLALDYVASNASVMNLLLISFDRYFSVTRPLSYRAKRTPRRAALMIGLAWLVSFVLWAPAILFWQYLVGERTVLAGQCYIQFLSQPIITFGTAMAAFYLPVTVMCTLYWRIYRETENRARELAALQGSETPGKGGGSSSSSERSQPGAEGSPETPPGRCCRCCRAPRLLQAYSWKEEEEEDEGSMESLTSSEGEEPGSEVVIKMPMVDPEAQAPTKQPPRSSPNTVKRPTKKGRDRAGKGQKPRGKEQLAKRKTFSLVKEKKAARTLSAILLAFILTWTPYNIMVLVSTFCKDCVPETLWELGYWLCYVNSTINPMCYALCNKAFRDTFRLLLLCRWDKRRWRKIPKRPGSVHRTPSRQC
Procedure, shortened: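 CHRM1-CHO calcium-flux assay, antagonist mode. Cells were seeded 18 h, dye-loaded 1 h at 37 C and given compound for 5 min at RT, then acetylcholine was added at 50nM. FDSS fluorescence was read 3 min; 15 concentrations, three runs.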

[10] = cAMP Responsive Elements (CRE) small molecule agonists, cell-based qHTS assay (AID 1963590)
Procedure, shortened: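 A CRE-responsive beta-lactamase reporter in HEK 293T cells was used. Treatment ran 3 h at 37 C; detection used LiveBLAzer B/G FRET substrate for 2 h at room temperature.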

[11] = target: Beta-2 adrenergic receptor (Homo sapiens) (UniProt P07550); assay: Adrenergic beta2 receptor (ADRB2) small molecule antagonists, cell-based qHTS assay (AID 1963592); also: series mostly up to about 92 µM; nearly all actives have a fitted effect of over 50% in size
Beta-2 adrenergic receptor (Homo sapiens), sequence (P07550 whole entry, looked up): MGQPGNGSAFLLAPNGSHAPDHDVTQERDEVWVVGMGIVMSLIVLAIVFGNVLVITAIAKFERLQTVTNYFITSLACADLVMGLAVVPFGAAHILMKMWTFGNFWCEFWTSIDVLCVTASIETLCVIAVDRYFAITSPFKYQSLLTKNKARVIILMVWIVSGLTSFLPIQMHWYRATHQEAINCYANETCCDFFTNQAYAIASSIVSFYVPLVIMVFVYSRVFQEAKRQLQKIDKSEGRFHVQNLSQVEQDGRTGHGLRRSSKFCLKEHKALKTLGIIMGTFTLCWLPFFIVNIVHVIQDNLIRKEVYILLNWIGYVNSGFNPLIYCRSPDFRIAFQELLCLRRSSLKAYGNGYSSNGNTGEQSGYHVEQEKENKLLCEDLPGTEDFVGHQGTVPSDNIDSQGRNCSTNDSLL
Procedure, shortened: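 Cells (CHO, stable ADRB2 overexpression) incubated 18-20hr at 37C; compounds added from DMSO; agonist mix (1nM isoproterenol, 100uM IBMX, 25uM Ro-20-1724) added; 0.5hr RT; d2-cAMP and anti-cAMP-cryptate added; 1hr RT; 665/615 nm read.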

[12] = target: D(2) dopamine receptor (Homo sapiens) (UniProt P14416); assay: Dopamine D2 receptor (DRD2) small molecule agonists, cell-based qHTS assay (AID 1963594); also: nearly all actives have a fitted effect of over 35% in size
D(2) dopamine receptor (Homo sapiens), sequence (P14416 whole entry, looked up): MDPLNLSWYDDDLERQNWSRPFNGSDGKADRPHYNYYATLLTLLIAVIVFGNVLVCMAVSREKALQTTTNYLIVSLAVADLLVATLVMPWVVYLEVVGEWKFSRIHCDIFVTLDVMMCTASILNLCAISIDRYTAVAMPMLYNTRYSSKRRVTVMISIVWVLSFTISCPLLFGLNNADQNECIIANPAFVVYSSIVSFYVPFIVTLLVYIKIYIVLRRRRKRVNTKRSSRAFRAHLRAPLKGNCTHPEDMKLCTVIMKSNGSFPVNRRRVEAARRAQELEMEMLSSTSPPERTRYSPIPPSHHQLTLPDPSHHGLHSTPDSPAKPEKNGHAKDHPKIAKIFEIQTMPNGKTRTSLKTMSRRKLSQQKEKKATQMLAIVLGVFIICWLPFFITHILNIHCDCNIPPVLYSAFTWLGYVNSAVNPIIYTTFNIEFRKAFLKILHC
Procedure, shortened: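 cAMP accumulation in DRD2-HEK293 cells measured by HTRF after 1 h detection; compounds added 10 min before NKH477 (200nM […]) forskolin-analogue stimulation, 30 min at room temperature, with Ro20-1724 present at 0.1 mM final.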

[13] = target: D(2) dopamine receptor (Homo sapiens) (UniProt P14416); assay: Dopamine D2 receptor (DRD2) small molecule antagonists, cell-based qHTS assay (AID 1963595; active = well fitted inhibition curve with a large enough effect in the signal ratio in the repeat runs, with a control signal flat; the % refers to the signal ratio)
Procedure, shortened: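 Human DRD2 antagonist qHTS measuring cAMP by HTRF. The cells are exposed to compound for 10 min, then to NKH477 (200 nM) and quinpirole (12 nM) for 30 min at RT, with Ro20-1724 (0.1 mM) present throughout.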

[14] = p53 small molecule agonists, cell-based qHTS assay with human liver microsomes (AID 1963577)
Procedure, shortened: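 p53RE-bla cells, 4,000/well, compound added after 5 h, with human liver microsomes 0.5 mg/mL and NADPH 0.5 mg/mL final; 16 h at 37 C, then LiveBLAzer 2 h RT, fluorescence.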

[15] = p53 small molecule agonists, cell-based qHTS assay with rat liver microsomes (AID 1963578)
Procedure, shortened: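 p53RE-bla cells, 4,000/well, pre-incubated 5 h, then given compounds plus rat liver microsomes (0.5 mg/mL final) and NADPH (0.5 mg/mL final). Incubation 16 h at 37 C; beta-lactamase reporter read by LiveBLAzer fluorescence after 2 h at room temperature.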

[16] = p53 small molecule agonists, cell-based qHTS assay: qHTS cell viability counter screen (AID 1963581); also: nearly all actives have a fitted effect of over 45% in size
Procedure, shortened: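 Following 5 h attachment, HCT-116 p53RE-bla cells took up compound for 16 h at 37 C; the reporter was read with B/G FRET substrate (2 h RT), and viability then via CellTiter-Glo ATP luminescence.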

[17] = target: Muscarinic acetylcholine receptor M1 (Homo sapiens) (UniProt P11229); assay: Cholinergic receptor muscarinic 1 (CHRM1) small molecule agonists, cell-based qHTS assay (AID 1963589); also: nearly all actives have a fitted effect of over 35% in size
Procedure, shortened: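 Measures agonist-induced intracellular calcium rise. Stable human CHRM1 CHO line, 1 h dye load at 37 C, compounds from DMSO, kinetic fluorescence read.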

[18] = cAMP Responsive Elements (CRE) small molecule antagonists, cell-based qHTS assay (AID 1963591; active = well fitted inhibition curve with a large enough effect in the signal ratio in the repeat runs, not every such curve was filed as active; the % refers to the signal ratio)
Procedure, shortened: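 HEK293T cells carrying a CRE-driven beta-lactamase reporter receive compound and NKH477 (0.25 uM final) for 3 h. Fluorescence from LiveBLAzer B/G FRET substrate is read after 2 h at room temperature.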

[19] = target: Beta-2 adrenergic receptor (Homo sapiens) (UniProt P07550); assay: Adrenergic beta2 receptor (ADRB2) small molecule agonists, cell-based qHTS assay (AID 1963593);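 also: CHO cells stably overexpressing human ADRB2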
Procedure, shortened: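 CHO cells stably over-expressing ADRB2 were plated overnight at 37C, then dosed with compounds plus a stimulation mix containing 100uM IBMX and 25uM Ro-20-1724 for 0.5hr at room temperature. cAMP was measured by HTRF competition, 1hr.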

[20] = p53 small molecule agonists, cell-based qHTS assay (AID 1963582; active = well fitted activation curve with a large enough effect in the signal ratio in the repeat runs, not every such curve was filed as active; the % refers to the signal ratio; also: potency is read from the fitted curve at half-maximal effect)
Procedure, shortened: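 In this cell-based concentration-response screen, a p53 response element drives beta-lactamase; cells received DMSO-borne compounds after 5 h culture and were incubated a further 16 h before FRET substrate development.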

| SMILES | Potency [1] | Potency [2] | Potency [3] | Potency [4] | Potency [5] | Potency [6] | Potency [7] | Potency [8] | Potency [9] | Potency [10] | Potency [11] | Potency [12] | Potency [13] | Potency [14] | Potency [15] | Potency [16] | Potency [17] | Potency [18] | Potency [19] | Potency [20] |
| --- | --- | --- | --- | --- | --- | --- | --- | --- | --- | --- | --- | --- | --- | --- | --- | --- | --- | --- | --- | --- |
| CC(=O)CC(=O)Nc1ccccc1 | inactive | inactive | inactive | inactive | inactive | inactive | inactive | inactive | inactive | inactive | inactive | inactive | inactive |  |  |  |  |  |  |  |
| C1CN(CCOCCN2CCOCC2)CCO1 | inactive | inactive | inactive | inactive | inactive | inactive | inactive | inactive |  | inactive | inactive | inactive | inactive | inactive | inactive | inactive | inactive | inactive | inactive |  |
| [Cl][In]([Cl])[Cl] | 3.44 µM (active) | inactive | inactive | inactive |  | inactive | inactive | inactive |  | inactive | inactive | inactive | inactive | inactive | inactive |  | inactive | inactive |  | inactive |
| Oc1ccc(C(c2ccc(O)cc2)C(Cl)(Cl)Cl)cc1 | 27.3 µM (active) | inactive | inactive | inactive | inactive | inactive | inactive |  |  |  |  | inactive | inactive | inactive | inactive | inactive | inactive | inactive |  |  |
| CC(=O)OCCCc1ccccc1 | inactive | inactive | inactive | inactive | inactive | inactive | inactive | inactive | inactive | inactive | inactive |  | inactive | inactive |  | inactive | inactive | inactive | inactive |  |
| CN(C)c1ccc2nc3ccc(=[N+](C)C)cc-3sc2c1 | 10.4 µM (active) and 15.4 µM (active) and 13.3 µM (active) | inactive | inactive | inactive | 8.14 µM (active) |  | inactive | inactive | inactive | inactive |  |  |  | inactive | inactive | inactive | inactive | inactive |  | 28.9 µM (active) |
| O=C(O)[C@@H]1[C@H]2C[C@H]3c4[nH]c5ccccc5c4CCN3C[C@@H]2CC[C@@H]1O | inactive | inactive | inactive |  | inactive | inactive | inactive | inactive | inactive | inactive | inactive | inactive |  | inactive | inactive | inactive | inactive | inactive | inactive | inactive |
| CCCCCCCCCCCCCCO | inactive | inactive | inactive | inactive |  | inactive | inactive |  | inactive | inactive | inactive | inactive | inactive | inactive | inactive | inactive | inactive | inactive |  | inactive |
| COc1ccc(N)c(OC)c1 | inactive and 68.6 µM (active) | inactive | inactive |  | inactive | inactive | inactive | inactive | inactive |  | inactive | inactive | inactive | inactive | inactive | inactive | inactive | inactive | inactive | inactive |
| O=C(O)c1cc2ccccc2cc1O | inactive | inactive | inactive | inactive | inactive | inactive | inactive | inactive | inactive |  | inactive | inactive | inactive |  |  | inactive | inactive | inactive | inactive |  |
| O=Cc1ccc(F)cc1 | inactive | inactive | inactive | inactive | inactive | inactive |  | inactive | inactive | inactive | inactive | inactive | inactive | inactive | inactive | inactive | inactive | inactive | inactive | inactive |
| Cc1ccc(CO)cc1 | inactive | inactive | inactive | inactive | inactive | inactive | inactive | inactive | inactive | inactive | inactive | inactive | inactive | inactive |  | inactive | inactive | inactive | inactive | inactive |
| CCCCC/C=C/C=C/C=O | 61.1 µM (active) | inactive | inactive | inactive | inactive | inactive | inactive | inactive | inactive | inactive | inactive | inactive | inactive | inactive |  | inactive | inactive | inactive | inactive | inactive |
| CC1(C)C(=O)N(Br)C(=O)N1Cl | inactive | inactive | inactive | inactive | inactive |  | inactive | inactive | inactive | inactive | inactive | inactive | inactive | inactive | inactive | inactive | inactive | inactive | inactive | inactive |
| O=Cc1ccc(Cl)cc1 | inactive | inactive | inactive | inactive | inactive | inactive | inactive | inactive | inactive | inactive | inactive | inactive | inactive | inactive |  | inactive | inactive | inactive |  | inactive |
